Laboratory results taken from publication PMC12136788.
The full ranking holds about 24,000 sequences; the median of “enrichment r” is about 0.99, and the highest 2% start at about 3.7. Many of the other results were omitted from the sample, so the highest values are more common in it than they were.

B1: chrX:12734859:12734860:+_ENSMUSG00000031010_ENSMUST00000089302|mus_hu|motif|central (ssRNA)
RNA: GGGAGUUCUACAGUCCGACGAUCAUCACUGGCAGAGCCACGGACUACUUUCUUUGUGUGAAAUCCUGUAGUAAAGAGGAACCGGGCAGCAAGUUGAAUACUGAUCAUAGUGAUUUCUUCUGCUUCAGGCAACAGGUGAUCUUGCAACAGAGGAUUGAGCAUCA
B2: chr8:21961785:21961786:+_ENSG00000158863_ENST00000289921|hu_mus|FALSE|FALSE (ssRNA)
RNA: GGGAGUUCUACAGUCCGACGAUCCCAUGCAAAUGCCAAAGUGCAUUGAGUAUUGCCCAGCCUCUCAAACGAGUACAAAUCUCAAGUGUAGACCCACUCCACCAAGAUCUGCUCCUGUCCCACACCAGCACCCAUGUGUACUCACAACAGAGGAUUGAGCAUCA
B3: 131934741_131943559_139_3pUTR_ENSG00000108010_ENST00000331244|human|control|control (ssRNA)
RNA: GGGAGUUCUACAGUCCGACGAUCUUCUUUAGCUAACUCUGCCAUAACUUCGUUCAUCUGUGCACACUGUGGAGCCCAUGGUGCCCAGAAAUGGACCACAAGGAGGGACUUGGCUUUGAGGCGCAGCAGCUCCUCAAACUGCCCCAACAGAGGAUUGAGCAUCA
B4: 88753824_88753944_1043_CDS_ENSMUSG00000053333_ENSMUST00000065694|mouse|control|control (ssRNA)
RNA: GGGAGUUCUACAGUCCGACGAUCGGCAAAAUUACAGUCCUCCUUCCAGUCUAUGAUGCGGCAGAUGAACAGCGUGUUGGCAAAGUCUUUAGGUCGGGUCAUGAAGUCCUGGGGACAGUCCUUGAGAGGUACGUAAAUUCUAGGCAACAGAGGAUUGAGCAUCA
B5: chr5:108714581:108714582:-_ENSG00000198961_ENST00000361557|hu_hu|FALSE|FALSE (ssRNA)
RNA: GGGAGUUCUACAGUCCGACGAUCUGAAAGACCAGUGUAUGCCUCUGCCUCUCUGUUUUCCAACUCAAAUACUGUAUUGCCUAAUGAUUCCUGGUAUCUACUACCUUCCACGACUUCUGCAGAAAGUUGAAGAUGGUCAUUAUCCAACAGAGGAUUGAGCAUCA
B6: chr15:31520727:31520728:-_ENSMUSG00000022234_ENSMUST00000022842|mus_mus|FALSE|FALSE (ssRNA)
RNA: GGGAGUUCUACAGUCCGACGAUCAGUUUAUUCUUCAGAUUCUCCAGGCUUACGGAUGUCAUCAAUCUUCAGAAUCAUCCUAACCAUCUGGGUGGCAAGAGAGAUCUGCUGCUUUUUGCCAAUCAAGGUUUCUAUGACAUGCUGCAACAGAGGAUUGAGCAUCA
B7: 86370578_86370698_3324_CDS_ENSMUSG00000021244_ENSMUST00000021670|mouse|control|control (ssRNA)
RNA: GGGAGUUCUACAGUCCGACGAUCUGGCCUCACAAACACCCUGUCCCGGUUGCCUUCUCCUCUGUUCAUUUUCUCACGACUGUCUUCUCUUCUACCCAUCAUUUUAUCAUGGAAAUCUUCUUGCUUGACCAGACCUGGACCACGCAACAGAGGAUUGAGCAUCA
B8: chr7:26236612:26236613:-_ENSG00000122566_ENST00000356674|hu_mus|motif|central (ssRNA)
RNA: GGGAGUUCUACAGUCCGACGAUCAACAAACAGCUUCUUCACAGUCACAUGGGCUCCUGGUUUUCCAGACUCCUCUCUUGCGGCAGCACGUUUUGGCUCAACUACCCUGCCAUCAAUGGAAUGGGGCCUUGCAGCCAUGGCAGCCAACAGAGGAUUGAGCAUCA
B9: chr1:163117127:163117128:-_ENSG00000143248_ENST00000313961|hu_mus|hu_hu_hu_mus_False|1_18 (ssRNA)
RNA: GGGAGUUCUACAGUCCGACGAUCUGCUACAAAGGAUGUAACUCAACUCACAGGGCAACUUUUGGAAGCCUGACCAGAUGACUACUUGAUUAGCUCCUUAUAAAAUUCAGAGCGCACAAAGCGAGGCAGAGAAUCCUUUUCCAUCAACAGAGGAUUGAGCAUCA
B10: chr16:45382771:45382772:-_ENSMUSG00000022661_ENSMUST00000163230|mus_mus|mus_mus_mus_hu_True|18_88 (ssRNA)
RNA: GGGAGUUCUACAGUCCGACGAUCCUGGGUCAUGUUAUAAGACAAAUGGAUAGGGAGGGCAUGCUUCUCAAAAAAUGUGAGCUAUUGUCUAAGACUAACAAUAUUUAUCUAGCUAUAUAAAAAUAAGAAAUGAAUAAGUUAAGACAACAGAGGAUUGAGCAUCA
B11: chr18:56819859:56819860:+_ENSG00000166562_ENST00000588875|hu_mus|hu_hu_hu_mus_True|38_38 (ssRNA)
RNA: GGGAGUUCUACAGUCCGACGAUCAACCUUGAUUACUCUGUGAACUAUCGGAAUGUCUCUUCCUUCAACCUUAAAAACAACUAUUUCACCAGCUCUGAUUGGGUCUUCCCGGAAAUUCGUGAGGAACAGCAGAUCUCCUCUGUGCAACAGAGGAUUGAGCAUCA
B12: 78791426_78796734_1209_CDS_ENSMUSG00000033088_ENSMUST00000109689|mouse|control|control (ssRNA)
RNA: GGGAGUUCUACAGUCCGACGAUCACUGCCAGAAUUCUCCUUCCUCUGGCCUGCUGUGUCUCCUCGGGCUGGGGACCUGGUGGCCUUUCGAGCACUGUCAGCUCUCAGUCCCUCCUGAGGCCUCCUUGGGAUCAUCUCUGUGAGCAACAGAGGAUUGAGCAUCA
B13: chr7:141450121:141450122:+_ENSG00000106028_ENST00000265304|hu_mus|hu_hu_hu_mus_True|28_98 (ssRNA)
RNA: GGGAGUUCUACAGUCCGACGAUCUCAUCCGUUCUAUUCCUUCUCUUUUGUCUGGUCACUCAGAAAUAUAAUGUUAUCAGCUAUGAUUGUUGUUGCUUGCCGCCUCACAUUAUUUUUAUCCAUGUACUCGCCAUAGUCCACUUUCAACAGAGGAUUGAGCAUCA
B14: 180848183_180848303_6210_CDS_ENSMUSG00000026494_ENSMUST00000161017|mouse|control|control (ssRNA)
RNA: GGGAGUUCUACAGUCCGACGAUCAUUGGACCUUUUCUUUUGGUUUUUGAGGCUCCUGCAUCUCCCUCCCACGGAGCUGCUGUUCUCGCUCAUGGAGUCCUGGGCUGAGGAUGCACUGCCGGUGGCCUCGCUGUCUCUCAUCAUCAACAGAGGAUUGAGCAUCA

Each binder was assayed against T1, UNK ZnF1-3 (human, UniProt Q9C0B0 31-174) (assay: nsRBNS (natural sequence RNA bind-n-seq); RBNS binding buffer (assumed for nsRBNS): 25 mM Tris pH 7.5, 150 mM KCl, 3 mM MgCl2, 0.01% Triton X-100, 500 ug/ml BSA, 20 U/ml SUPERase-In, 4 C; UNK is unkempt and MSI1 is Musashi-1; names of the RNAs are library labels; protein concentration not given here; high values mean tight binding).
T1 sequence: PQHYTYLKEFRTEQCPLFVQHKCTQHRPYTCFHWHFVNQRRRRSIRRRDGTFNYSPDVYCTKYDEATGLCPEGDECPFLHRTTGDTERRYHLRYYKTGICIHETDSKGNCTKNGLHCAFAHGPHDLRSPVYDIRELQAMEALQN

Binder | binding signal [enrichment R]
B1 | 1.47
B2 | 1.22
B3 | 0.775
B4 | 1.63
B5 | 0.745
B6 | 0.637
B7 | 0.682
B8 | 0.995
B9 | 1.28
B10 | 4.85
B11 | 0.808
B12 | 0.647
B13 | 0.444
B14 | 0.445
